Reference: PubChem BioAssay
For some of these results: Results with a measured potency or affinity are listed apart. Activity calls are given as the source filed them. Unless noted, the rule behind the calls is not given here.

Experiments:
[1] = antimalarial activity against Dd2 strain (AID 2302;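 active = growth inhibition above 50% at the single 2 µM test dose, taken to imply half-maximal potency below 2 µM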;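 note: 0% = DMSO untreated growth and 100% = chloroquine plus artemisinin killed control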); conditions: P. falciparum Dd2 in RBCs, LDH growth readout, 72 h; at 2 µM; stronger effect = higher value
[2] = human hepatoma cell viability loss – ATP luminescence, cytotoxicity control for P. falciparum antimalarial project, primary screen (AID 2303;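 active = inhibition above 50%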;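 note: 0% = DMSO wells and 100% = digitonin-killed cells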); conditions: HepG2 viability, 24-48 h, at 10 µM, stronger effect = higher value
[3] = target: L-lactate dehydrogenase (Plasmodium falciparum (isolate CDC / Honduras)) (UniProt Q27743); experiment: PfLDH activity inhibition – cell lysate, 3D7 strain, counter-screen for P. falciparum growth inhibition project (AID 2304);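 note: 0% = vehicle and 100% = reference inhibitor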; conditions: P. falciparum 3D7 crude extract, LDH APAD/NBT absorbance; at 2 µM; stronger effect = higher value
[4] = inhibition of 3D7 malaria parasite growth – strain 3D7 (AID 2306);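 note: 0% = DMSO wells and 100% = chloroquine plus artemisinin control wells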; conditions: P. falciparum 3D7 erythrocytic growth, LDH absorbance, 72 h; at 2 µM; stronger effect = higher value
[5] = target: Calcium-dependent protein kinase 1 (Plasmodium falciparum (isolate 3D7)) (UniProt P62344); experiment: PfCDPK1 kinase inhibitors, biochemical, TCAMS library (AID 1159585; cut-off not given, nearly all actives have IC50 up to about 0.98 µM;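 note: inhibitors leave more ATP so luminescence rises with inhibition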); conditions: recombinant PfCDPK1, Kinase-Glo ATP depletion luminescence
[6] = target: Plasmodium falciparum protein kinase 6 (PK6, PF3D7_1337100) (UniProt Q8IDW1); experiment: PfPK6 kinase inhibitors, biochemical, TCAMS library (AID 1159586); conditions: recombinant PfPK6, Kinase-Glo ATP depletion luminescence
[7] = target: Protein kinase 7 (PK7), Plasmodium falciparum 3D7 (PF3D7_0213400) (UniProt Q7YTF7); experiment: inhibition of Plasmodium PK7 catalytic activity – biochemical, TCAMS antimalarial set, Kinase-Glo luminescence (AID 1159587); conditions: recombinant PfPK7, Kinase-Glo ATP depletion luminescence
[8] = target: Calcium-dependent protein kinase 4 (Plasmodium falciparum (isolate 3D7)) (UniProt Q8IBS5); experiment: PfCDPK4 kinase inhibitors, biochemical, TCAMS library (AID 1159588; cut-off not given, nearly all actives have IC50 up to about 0.91 µM); conditions: recombinant PfCDPK4, Kinase-Glo ATP depletion luminescence
Chain of Calcium-dependent protein kinase 4 (Plasmodium falciparum (isolate 3D7)) (Q8IBS5 whole entry, looked up): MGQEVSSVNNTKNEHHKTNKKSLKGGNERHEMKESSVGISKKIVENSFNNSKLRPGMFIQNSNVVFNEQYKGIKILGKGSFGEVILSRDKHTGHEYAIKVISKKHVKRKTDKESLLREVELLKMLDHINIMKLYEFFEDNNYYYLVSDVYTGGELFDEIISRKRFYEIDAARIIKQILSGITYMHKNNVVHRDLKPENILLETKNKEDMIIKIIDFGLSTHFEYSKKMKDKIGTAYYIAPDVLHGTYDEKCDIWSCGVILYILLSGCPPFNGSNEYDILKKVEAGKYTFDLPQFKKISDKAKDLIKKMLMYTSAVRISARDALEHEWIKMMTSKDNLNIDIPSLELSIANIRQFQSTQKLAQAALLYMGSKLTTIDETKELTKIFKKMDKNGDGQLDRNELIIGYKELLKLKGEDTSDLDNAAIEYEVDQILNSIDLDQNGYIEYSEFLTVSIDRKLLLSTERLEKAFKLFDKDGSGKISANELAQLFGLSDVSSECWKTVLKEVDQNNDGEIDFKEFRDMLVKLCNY

Chain of Calcium-dependent protein kinase 1 (Plasmodium falciparum (isolate 3D7)) (P62344 whole entry, looked up): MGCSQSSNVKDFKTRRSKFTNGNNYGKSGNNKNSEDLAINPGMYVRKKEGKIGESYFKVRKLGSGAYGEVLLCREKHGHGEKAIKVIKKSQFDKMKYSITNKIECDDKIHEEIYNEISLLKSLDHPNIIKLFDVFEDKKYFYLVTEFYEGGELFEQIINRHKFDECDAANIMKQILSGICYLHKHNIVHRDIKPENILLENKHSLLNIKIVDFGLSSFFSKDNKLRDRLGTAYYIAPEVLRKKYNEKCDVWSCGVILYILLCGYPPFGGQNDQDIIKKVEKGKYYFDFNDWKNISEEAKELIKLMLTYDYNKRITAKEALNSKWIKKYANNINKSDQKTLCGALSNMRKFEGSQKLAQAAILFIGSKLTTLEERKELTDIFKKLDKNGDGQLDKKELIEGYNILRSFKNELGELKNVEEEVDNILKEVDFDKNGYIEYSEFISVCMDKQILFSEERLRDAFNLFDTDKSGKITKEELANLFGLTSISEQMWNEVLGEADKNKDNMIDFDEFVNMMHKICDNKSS
Chain of L-lactate dehydrogenase (Plasmodium falciparum (isolate CDC / Honduras)) (Q27743 whole entry, looked up): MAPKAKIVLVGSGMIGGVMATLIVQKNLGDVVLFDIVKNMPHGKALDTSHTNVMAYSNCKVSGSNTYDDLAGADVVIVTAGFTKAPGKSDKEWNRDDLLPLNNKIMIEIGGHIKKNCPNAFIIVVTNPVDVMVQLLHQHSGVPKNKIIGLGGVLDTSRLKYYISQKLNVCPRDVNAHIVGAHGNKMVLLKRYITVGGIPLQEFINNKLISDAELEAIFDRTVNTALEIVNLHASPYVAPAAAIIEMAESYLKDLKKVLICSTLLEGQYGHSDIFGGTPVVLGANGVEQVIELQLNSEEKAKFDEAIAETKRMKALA
Chain of Protein kinase 7 (PK7), Plasmodium falciparum 3D7 (PF3D7_0213400) (Q7YTF7 1-343): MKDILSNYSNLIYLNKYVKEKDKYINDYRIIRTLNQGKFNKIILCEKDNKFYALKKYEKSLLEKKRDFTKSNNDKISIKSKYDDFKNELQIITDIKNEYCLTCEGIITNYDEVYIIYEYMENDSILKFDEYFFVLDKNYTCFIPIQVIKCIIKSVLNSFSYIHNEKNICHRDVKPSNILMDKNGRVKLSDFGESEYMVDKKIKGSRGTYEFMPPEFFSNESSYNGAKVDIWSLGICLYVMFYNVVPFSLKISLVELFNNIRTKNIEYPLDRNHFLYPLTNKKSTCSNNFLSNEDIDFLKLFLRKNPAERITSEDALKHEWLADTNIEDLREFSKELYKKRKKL
Chain of Plasmodium falciparum protein kinase 6 (PK6, PF3D7_1337100) (Q8IDW1 1-305): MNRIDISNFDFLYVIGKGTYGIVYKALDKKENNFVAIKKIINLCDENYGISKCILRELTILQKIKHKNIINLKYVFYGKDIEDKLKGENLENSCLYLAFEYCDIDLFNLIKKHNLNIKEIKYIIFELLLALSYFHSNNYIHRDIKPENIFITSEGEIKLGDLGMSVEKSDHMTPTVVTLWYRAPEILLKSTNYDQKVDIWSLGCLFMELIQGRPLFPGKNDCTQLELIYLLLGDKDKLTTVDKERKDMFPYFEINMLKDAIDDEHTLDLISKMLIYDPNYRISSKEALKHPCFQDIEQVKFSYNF

COC(=O)c1cccc(CNCc2cccc(-c3ccc(-c4nc5c(C)cccc5[nH]4)cc3)c2)c1
active: growth inhibition [1] 52% | growth inhibition [4] 102%
inactive: inhibition [2] 3% | inhibition [3] 2% | outcome [5] | outcome [6] | outcome [7] | outcome [8]

CCCCOP(=O)(OCCCC)C(=Cc1ccc(O)c2ccccc12)P(=O)(OCCCC)OCCCC
inactive: inhibition [2] 1% | inhibition [3] -6% | outcome [5] | outcome [6] | outcome [7] | outcome [8]
active: growth inhibition [1] 64% | growth inhibition [4] 84%

C=CCOC(=O)N1CCC(CNCc2ccc(-c3ccc(-c4nc5ccc(C(F)(F)F)cc5[nH]4)cc3)cc2)C1 (stereo not given)
inactive: inhibition [2] 44% | inhibition [3] -2% | outcome [5] | outcome [6] | outcome [7] | outcome [8]
active: growth inhibition [1] 98% | growth inhibition [4] 103%

COc1ccc2nccc([C@@H](O)CN3CCC(NC(=O)C(c4ccsc4)N4CCN(c5ccccc5)CC4)CC3)c2c1 (stereo not given in full)
active: growth inhibition [4] 95%
inactive: growth inhibition [1] 17% | inhibition [2] 24% | inhibition [3] -8% | outcome [5] | outcome [6] | outcome [7] | outcome [8]

CCCNC(=O)C1Cc2cc(OC)c(OC)cc2C2(N1)C(=O)N(Cc1cccc(OC)c1)c1ccccc12 (stereo not given)
inactive: inhibition [2] 11% | inhibition [3] 3% | outcome [5] | outcome [6] | outcome [7] | outcome [8]
active: growth inhibition [1] 63% | growth inhibition [4] 91%

Cc1ccc(O)c(Nc2c3c(c(C#N)c4nc5ccccc5n24)CCC3)c1
active: growth inhibition [4] 85%
inactive: growth inhibition [1] 2% | inhibition [2] 7% | inhibition [3] -3% | outcome [5] | outcome [6] | outcome [7] | outcome [8]

COc1cc2c(cc1C(F)(F)F)N(C(=O)Nc1cc(-c3ccncc3)cc(-c3cccnc3)c1)CC2
active: growth inhibition [1] 50% | inhibition [2] 64% | growth inhibition [4] 95%
inactive: inhibition [3] 7% | outcome [5] | outcome [6] | outcome [7] | outcome [8]

Cc1cccc2[nH]c(-c3ccc(-c4cccc(CN5CCC(C(N)=O)CC5)c4)s3)nc12
inactive: growth inhibition [1] 16% | inhibition [2] 1% | inhibition [3] 4% | outcome [5] | outcome [6] | outcome [7] | outcome [8]
active: growth inhibition [4] 86%

Cc1cc(N2CC=CCC2)nc(/N=C(\N)Nc2ccc(Br)cc2)n1
inactive: growth inhibition [1] 41% | inhibition [2] 10% | inhibition [3] -3% | outcome [5] | outcome [6] | outcome [7] | outcome [8]
active: growth inhibition [4] 98%

CC(O)C1CCCCN1C(=O)c1ccc(-c2cccc(-c3nc4ccc(F)cc4[nH]3)c2)cc1 (stereo not given)
inactive: inhibition [2] 30% | inhibition [3] -6% | outcome [5] | outcome [6] | outcome [7] | outcome [8]
active: growth inhibition [1] 97% | growth inhibition [4] 100%

COc1cc(C(=O)NC2CC(C)(C)NC(C)(C)C2)ccc1-c1cc2cc(Cl)c(Cl)cc2[nH]1
active: growth inhibition [4] 99%
inactive: growth inhibition [1] 31% | inhibition [2] 41% | inhibition [3] 6% | outcome [5] | outcome [6] | outcome [7] | outcome [8]

COc1cc(C(=O)N2[C@@H](c3nccs3)[C@@H](C(=O)N(OC)C(C)c3ccccc3)C[C@@]2(CC(C)C)C(=O)OC(C)(C)C)ccc1C(C)(C)C (stereo not given in full)
active: growth inhibition [1] 92% | growth inhibition [4] 92%
inactive: inhibition [2] 12% | inhibition [3] 5% | outcome [5] | outcome [6] | outcome [7] | outcome [8]

Cc1ccc(Oc2cnn(C)c(=O)c2Nc2cccc(C(=O)NCCc3ccccn3)c2)c(C)c1
inactive: inhibition [2] 0% | inhibition [3] -4% | outcome [5] | outcome [6] | outcome [7] | outcome [8]
active: growth inhibition [1] 94% | growth inhibition [4] 94%

CN1CCN(c2cccc(NC(=O)c3ccc(-c4ccc(C#N)cc4)cc3)c2)CC1
active: growth inhibition [4] 84%
inactive: growth inhibition [1] 7% | inhibition [2] 31% | inhibition [3] 2% | outcome [5] | outcome [6] | outcome [7] | outcome [8]

C#CCNCc1ccc(-c2cccc(-c3nc4c(C)cccc4[nH]3)c2)cc1
active: growth inhibition [4] 100%
inactive: growth inhibition [1] 32% | inhibition [2] -4% | inhibition [3] 2% | outcome [5] | outcome [6] | outcome [7] | outcome [8]

CCc1nc(N)nc(N)c1-c1ccc(C(C)(C)C)cc1
inactive: growth inhibition [1] -5% | inhibition [2] 27% | inhibition [3] -7% | outcome [5] | outcome [6] | outcome [7] | outcome [8]
active: growth inhibition [4] 94%

O=C(/C=C/c1ccc(Cl)cc1)NCCCCCN1CCCC(C(=O)Nc2ccc(Cl)c(Cl)c2)C1 (stereo not given)
active: growth inhibition [4] 96%
inactive: growth inhibition [1] 3% | inhibition [2] 27% | inhibition [3] -3% | outcome [5] | outcome [6] | outcome [7] | outcome [8]

COc1ccc(C(=O)NCc2ccc(N)nc2C)cc1Nc1ncc(-c2cccc(N(C)C)c2)cn1
inactive: inhibition [2] 9% | inhibition [3] -1% | outcome [5] | outcome [6] | outcome [7] | outcome [8]
active: growth inhibition [1] 68% | growth inhibition [4] 89%

O=c1cc(NC[C@H]2CCC[C@@H]2NC2CCCc3c2[nH]c2ccccc32)[nH]c2ccccc12 (stereo not given in full)
active: growth inhibition [4] 101%
inactive: growth inhibition [1] 25% | inhibition [2] 6% | inhibition [3] -6% | outcome [5] | outcome [6] | outcome [7] | outcome [8]

C[C@H]1CN(Cc2cccc(-c3cc(CNC(=O)c4cccc(CN5CCN(C/C=C/c6ccccc6)CC5)c4)ccc3F)c2)CCN1
inactive: growth inhibition [1] 46% | inhibition [3] -2% | outcome [5] | outcome [6] | outcome [7] | outcome [8]
active: inhibition [2] 98% | growth inhibition [4] 98%
